Laboratory results taken from the supplement of paper PMC11732987, “Enantioselective OTUD7B fragment discovery through chemoproteomics screening and high-throughput optimisation” (Communications Chemistry, 2025).

Experiments:
Assay in all cases: log2 ratio of Biotin-Ahx-Ub-VS probe labelling (fragment/DMSO); higher = less target engagement (more negative = stronger competition), active = hit call of the paper (q ≤ 0.05, log2 ratio ≤ -1)
Details in all cases: compound concentration: 200 uM; treatment time: 3 h
[1] = target: T1, USP19 (UniProt O94966)
T1 sequence (whole entry): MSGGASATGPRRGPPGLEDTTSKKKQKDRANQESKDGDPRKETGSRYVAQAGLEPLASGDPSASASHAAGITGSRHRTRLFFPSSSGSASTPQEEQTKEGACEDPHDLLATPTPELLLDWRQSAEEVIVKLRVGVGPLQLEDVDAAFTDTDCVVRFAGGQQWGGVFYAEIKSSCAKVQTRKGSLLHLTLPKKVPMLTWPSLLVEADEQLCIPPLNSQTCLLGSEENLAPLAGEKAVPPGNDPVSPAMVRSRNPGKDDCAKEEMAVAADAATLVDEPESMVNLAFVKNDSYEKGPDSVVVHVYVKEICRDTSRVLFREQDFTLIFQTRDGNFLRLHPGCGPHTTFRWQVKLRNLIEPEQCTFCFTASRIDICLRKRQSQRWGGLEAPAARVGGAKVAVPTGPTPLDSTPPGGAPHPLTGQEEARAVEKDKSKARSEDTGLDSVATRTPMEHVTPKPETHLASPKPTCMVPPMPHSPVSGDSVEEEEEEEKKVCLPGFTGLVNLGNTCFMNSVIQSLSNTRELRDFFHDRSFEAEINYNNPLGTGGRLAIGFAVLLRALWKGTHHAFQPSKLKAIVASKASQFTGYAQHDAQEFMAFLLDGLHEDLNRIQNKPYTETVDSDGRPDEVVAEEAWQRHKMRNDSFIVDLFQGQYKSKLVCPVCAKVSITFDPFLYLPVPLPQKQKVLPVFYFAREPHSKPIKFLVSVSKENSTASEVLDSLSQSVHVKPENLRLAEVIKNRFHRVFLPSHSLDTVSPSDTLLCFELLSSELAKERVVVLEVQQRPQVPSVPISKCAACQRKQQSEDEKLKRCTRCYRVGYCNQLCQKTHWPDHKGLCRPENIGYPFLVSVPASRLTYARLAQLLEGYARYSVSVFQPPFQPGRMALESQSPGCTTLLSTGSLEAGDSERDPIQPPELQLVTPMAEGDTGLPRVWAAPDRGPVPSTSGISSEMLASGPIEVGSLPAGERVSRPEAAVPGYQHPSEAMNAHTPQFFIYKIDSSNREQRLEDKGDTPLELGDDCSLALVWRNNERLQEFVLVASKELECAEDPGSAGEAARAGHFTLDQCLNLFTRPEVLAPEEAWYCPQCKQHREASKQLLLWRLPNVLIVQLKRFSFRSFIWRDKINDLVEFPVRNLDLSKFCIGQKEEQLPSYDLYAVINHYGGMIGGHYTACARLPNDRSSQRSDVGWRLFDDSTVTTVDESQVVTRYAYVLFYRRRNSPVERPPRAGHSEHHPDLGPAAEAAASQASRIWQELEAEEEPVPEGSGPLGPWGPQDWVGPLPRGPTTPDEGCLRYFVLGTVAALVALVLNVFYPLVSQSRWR
Outline: (§1)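 Triplicate samples of HEK293T lysate, 495 µg each, received fragment at 200 µM or vehicle for 3 h, followed by Biotin-Ahx-Ub-VS (0.5 µM final) for 1 h. After NeutrAvidin enrichment of labelled DUBs and LysC/trypsin digestion, peptides were run by diaPASEF LC-MS/MS. The values are average log2 fragment/vehicle ratios from global-median-normalised Spectronaut label-free quantities, tested by unpaired t-test on proteins having ≥2 unique peptides.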

[2] = target: USP24 (UniProt Q9UPU5)
USP24, sequence (Q9UPU5 whole entry): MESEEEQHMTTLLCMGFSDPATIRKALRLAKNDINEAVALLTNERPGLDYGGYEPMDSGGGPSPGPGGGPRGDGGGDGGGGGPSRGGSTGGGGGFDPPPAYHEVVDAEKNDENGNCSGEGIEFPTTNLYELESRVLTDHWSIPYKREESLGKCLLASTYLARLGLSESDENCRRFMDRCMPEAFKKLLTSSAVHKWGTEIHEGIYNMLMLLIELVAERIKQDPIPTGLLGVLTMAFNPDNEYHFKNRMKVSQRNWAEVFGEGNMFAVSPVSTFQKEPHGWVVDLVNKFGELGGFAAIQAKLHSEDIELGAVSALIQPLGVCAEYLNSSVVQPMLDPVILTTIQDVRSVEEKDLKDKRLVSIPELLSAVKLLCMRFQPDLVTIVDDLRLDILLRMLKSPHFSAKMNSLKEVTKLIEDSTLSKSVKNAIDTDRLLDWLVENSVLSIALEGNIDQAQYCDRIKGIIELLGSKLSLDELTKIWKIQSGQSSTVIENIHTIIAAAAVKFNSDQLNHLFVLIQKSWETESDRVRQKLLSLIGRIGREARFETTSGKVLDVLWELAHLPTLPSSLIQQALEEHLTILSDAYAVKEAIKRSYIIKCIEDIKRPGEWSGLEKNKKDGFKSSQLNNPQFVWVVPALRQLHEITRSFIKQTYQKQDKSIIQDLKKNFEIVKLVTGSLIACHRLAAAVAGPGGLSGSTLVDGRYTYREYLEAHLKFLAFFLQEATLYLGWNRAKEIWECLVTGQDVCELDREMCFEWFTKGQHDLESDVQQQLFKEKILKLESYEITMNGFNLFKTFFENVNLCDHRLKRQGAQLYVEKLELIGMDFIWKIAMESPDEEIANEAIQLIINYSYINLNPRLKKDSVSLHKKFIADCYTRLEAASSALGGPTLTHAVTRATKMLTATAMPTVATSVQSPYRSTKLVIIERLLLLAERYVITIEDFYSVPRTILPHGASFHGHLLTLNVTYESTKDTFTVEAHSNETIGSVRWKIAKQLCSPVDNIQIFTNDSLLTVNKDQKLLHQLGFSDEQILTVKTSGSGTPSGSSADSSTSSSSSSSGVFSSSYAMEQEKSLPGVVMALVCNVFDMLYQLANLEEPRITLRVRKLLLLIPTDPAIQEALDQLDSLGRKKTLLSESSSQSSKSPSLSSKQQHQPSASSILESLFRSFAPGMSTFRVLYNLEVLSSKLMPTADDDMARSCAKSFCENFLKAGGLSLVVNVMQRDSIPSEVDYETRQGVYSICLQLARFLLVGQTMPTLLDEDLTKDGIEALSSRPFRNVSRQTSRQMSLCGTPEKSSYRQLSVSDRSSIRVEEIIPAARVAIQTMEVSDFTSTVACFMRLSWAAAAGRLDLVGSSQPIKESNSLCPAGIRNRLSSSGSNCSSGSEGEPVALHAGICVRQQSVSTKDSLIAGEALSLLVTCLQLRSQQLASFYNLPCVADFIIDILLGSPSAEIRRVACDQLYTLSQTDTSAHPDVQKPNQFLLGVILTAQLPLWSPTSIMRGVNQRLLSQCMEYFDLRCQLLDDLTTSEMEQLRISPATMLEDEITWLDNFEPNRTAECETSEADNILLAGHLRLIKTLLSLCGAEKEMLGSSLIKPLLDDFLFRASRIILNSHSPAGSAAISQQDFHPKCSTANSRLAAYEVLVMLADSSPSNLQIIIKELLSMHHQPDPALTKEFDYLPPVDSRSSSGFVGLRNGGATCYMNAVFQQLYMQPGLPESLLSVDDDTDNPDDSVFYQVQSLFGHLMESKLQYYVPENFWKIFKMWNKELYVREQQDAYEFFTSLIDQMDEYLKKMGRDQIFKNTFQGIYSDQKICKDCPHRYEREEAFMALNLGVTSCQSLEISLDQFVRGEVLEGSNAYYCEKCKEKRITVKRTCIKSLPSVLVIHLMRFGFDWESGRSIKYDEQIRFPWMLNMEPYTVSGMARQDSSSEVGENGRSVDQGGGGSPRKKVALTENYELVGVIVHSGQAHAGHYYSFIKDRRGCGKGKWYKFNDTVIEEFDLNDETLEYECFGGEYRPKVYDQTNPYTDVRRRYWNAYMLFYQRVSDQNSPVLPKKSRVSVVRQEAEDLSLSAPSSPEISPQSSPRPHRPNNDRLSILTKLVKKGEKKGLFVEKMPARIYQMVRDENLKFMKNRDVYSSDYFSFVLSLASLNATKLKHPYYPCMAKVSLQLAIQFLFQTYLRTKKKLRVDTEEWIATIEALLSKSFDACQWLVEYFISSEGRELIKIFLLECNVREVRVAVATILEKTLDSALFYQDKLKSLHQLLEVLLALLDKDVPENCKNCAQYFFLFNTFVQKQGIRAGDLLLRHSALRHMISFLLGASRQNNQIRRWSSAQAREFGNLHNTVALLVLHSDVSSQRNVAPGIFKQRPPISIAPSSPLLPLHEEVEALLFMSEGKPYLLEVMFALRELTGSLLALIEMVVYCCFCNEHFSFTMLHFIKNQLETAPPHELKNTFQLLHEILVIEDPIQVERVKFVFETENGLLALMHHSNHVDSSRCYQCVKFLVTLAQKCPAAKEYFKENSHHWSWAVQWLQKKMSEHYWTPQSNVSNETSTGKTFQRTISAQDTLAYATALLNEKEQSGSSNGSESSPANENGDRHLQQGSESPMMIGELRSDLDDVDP
Outline: as §1

[3] = target: T2, USP25 (UniProt Q9UHP3)
T2 sequence (whole entry): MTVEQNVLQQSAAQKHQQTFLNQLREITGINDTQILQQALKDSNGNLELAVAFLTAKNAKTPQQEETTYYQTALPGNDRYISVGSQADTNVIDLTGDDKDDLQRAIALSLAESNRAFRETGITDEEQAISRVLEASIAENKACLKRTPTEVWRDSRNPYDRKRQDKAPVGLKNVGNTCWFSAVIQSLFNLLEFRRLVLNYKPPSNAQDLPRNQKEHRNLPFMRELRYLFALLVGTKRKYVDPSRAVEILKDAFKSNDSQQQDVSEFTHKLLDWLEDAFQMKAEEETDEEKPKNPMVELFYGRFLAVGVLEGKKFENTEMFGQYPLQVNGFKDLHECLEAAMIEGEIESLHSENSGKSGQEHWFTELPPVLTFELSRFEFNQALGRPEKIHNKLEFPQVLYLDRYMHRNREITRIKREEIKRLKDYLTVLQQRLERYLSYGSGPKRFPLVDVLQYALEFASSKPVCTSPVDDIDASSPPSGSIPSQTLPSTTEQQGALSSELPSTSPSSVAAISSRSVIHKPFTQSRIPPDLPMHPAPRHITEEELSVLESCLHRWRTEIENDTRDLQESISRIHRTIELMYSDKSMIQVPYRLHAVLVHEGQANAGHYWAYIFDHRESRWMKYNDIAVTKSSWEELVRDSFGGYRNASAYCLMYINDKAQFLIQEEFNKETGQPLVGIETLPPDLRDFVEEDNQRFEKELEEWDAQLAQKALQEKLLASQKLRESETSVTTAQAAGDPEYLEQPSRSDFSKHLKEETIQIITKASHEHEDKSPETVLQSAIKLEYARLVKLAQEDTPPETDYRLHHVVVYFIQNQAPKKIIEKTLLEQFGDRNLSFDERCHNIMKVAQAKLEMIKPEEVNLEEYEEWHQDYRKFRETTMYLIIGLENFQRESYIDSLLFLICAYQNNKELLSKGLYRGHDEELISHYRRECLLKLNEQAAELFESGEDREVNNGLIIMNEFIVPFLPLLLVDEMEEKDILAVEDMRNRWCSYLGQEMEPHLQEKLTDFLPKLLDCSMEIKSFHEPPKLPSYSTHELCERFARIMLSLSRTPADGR
Outline: as §1

[4] = target: T3, USP28 (UniProt Q96RU2)
T3 sequence (whole entry): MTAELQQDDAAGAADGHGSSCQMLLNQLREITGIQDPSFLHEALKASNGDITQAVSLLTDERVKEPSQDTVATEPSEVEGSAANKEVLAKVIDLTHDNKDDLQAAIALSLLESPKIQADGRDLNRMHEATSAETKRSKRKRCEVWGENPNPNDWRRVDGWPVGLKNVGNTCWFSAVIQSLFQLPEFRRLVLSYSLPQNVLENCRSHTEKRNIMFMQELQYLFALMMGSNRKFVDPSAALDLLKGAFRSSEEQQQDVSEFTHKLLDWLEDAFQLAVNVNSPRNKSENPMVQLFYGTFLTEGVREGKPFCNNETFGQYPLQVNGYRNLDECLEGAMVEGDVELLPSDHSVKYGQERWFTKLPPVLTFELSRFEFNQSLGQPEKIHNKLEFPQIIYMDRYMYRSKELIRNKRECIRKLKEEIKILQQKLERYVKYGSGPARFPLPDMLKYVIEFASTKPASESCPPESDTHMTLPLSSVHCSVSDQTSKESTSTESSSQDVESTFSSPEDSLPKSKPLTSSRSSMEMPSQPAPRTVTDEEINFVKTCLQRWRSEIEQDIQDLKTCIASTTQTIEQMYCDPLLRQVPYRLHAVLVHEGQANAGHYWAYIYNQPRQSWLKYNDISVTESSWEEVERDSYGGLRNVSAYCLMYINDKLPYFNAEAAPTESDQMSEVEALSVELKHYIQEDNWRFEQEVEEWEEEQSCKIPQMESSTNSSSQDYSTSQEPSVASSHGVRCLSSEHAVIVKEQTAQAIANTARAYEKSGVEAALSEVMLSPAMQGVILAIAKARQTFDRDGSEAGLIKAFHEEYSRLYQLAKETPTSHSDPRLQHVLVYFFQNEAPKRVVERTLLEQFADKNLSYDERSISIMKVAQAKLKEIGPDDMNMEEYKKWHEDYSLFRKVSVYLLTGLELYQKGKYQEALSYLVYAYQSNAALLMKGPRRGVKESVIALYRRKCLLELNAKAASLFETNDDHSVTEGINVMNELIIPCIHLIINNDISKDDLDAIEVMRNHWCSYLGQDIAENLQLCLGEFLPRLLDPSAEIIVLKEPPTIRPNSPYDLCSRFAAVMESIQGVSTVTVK
Outline: as §1

Measured: log2 ratio of Biotin-Ahx-Ub-VS probe labelling

N#Cc1ccc(CNC(=O)CCl)cc1
inactive: [1] -0.0911 | [2] -0.183 | [3] -0.413 | [4] -0.49
